Screens: PubChem, The Scripps Research Institute Molecular Screening Center
Most compounds without a hit are left out; they make up all but 4.6% or so of the library.
Wee1 stabilizer = inhibitors of human Wee1 degradation. P30291. HeLa Luc-Wee1K328M stability, luciferase luminescence; 100% = proteasome inhibitor MG132 effect. reporter increase, % at 5 µM. hit rate 1.2% among 220,000. AID 1321;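 active = activation above the mean of all tested compounds plus 3 SD, set per screening run, cut at about 8.8% in these data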;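 note: cells exposed to compound for 20 h before luminescence read; 0% = DMSO alone and 100% = MG132 at 30 µM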
hgDAF-12 ag = hgDAF-12 agonism, primary luciferase screen; HEK293 GAL4-hgDAF12 UAS-luciferase reporter, agonist luminescence; normalized to butyrate control; hit rate 1.8% among 370,000; activation, % at 6.8 µM;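 active = activation above a cutoff set at the mean of all screened compounds plus 3 SD, cut at about 10% in these data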;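 note: 0% = DMSO wells and 100% = sodium butyrate wells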
DAX1 inh-1 = inhibitors of human orphan nuclear receptor DAX1 (NR0B1); P51843; HEK293 Gal4-DAX1 luciferase reporter, luminescence; inhibition, % at 6.75 µM; hit rate 0.99% among 340,000;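 active = inhibition above the mean over all tested compounds plus 3 SD, cut at about 4.2% in these data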;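 note: 0% = DAX1-transfected cells with DMSO and 100% = empty-vector control cells with DMSO; inhibition shows as a rise in luminescence from relieved DAX1 repression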
hcDAF-12 act = activates DAF-12 receptor from parasite H. contortus. HEK293 hcDAF-12 lit1-tk-luc reporter, luminescence; 0% DMSO, 100% Δ7-dafachronic acid. activation, % at 6.8 µM. hit rate 1.4% among 370,000;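 active = activation above the mean of all tested compounds plus 3 SD, cut at about 5.5% in these data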;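 note: 100% = response to 3 µM Δ7-dafachronic acid high control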
ssDAF-12 act = activates DAF-12 receptor from parasite S. stercoralis | HEK293 ssDAF-12/GRIP1 lit1-tk-luc reporter, luminescence; % of 3 µM dafachronic acid response | hit rate 1% among 370,000 | activation, % at 6.8 µM | AID 652126;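 active = activation above the mean over all tested compounds plus 3 SD, cut at about 0.9% in these data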;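 note: 0% = DMSO-only wells and 100% = 3 µM delta7-dafachronic acid wells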
DAX1 inh-2 = blocks DAX1 repression of SF-1 activated StAR promoter. inhibition, % at 6.8 µM. hit rate 1.1% among 370,000. HEK293T StAR-luciferase reporter, SF-1/DAX-1 repression relief;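 active = inhibition above the mean over all tested compounds plus 3 SD, cut at about 3.6% in these data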;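 note: 0% = DAX-1 cells with DMSO and 100% = cells lacking DAX-1 with DMSO; higher inhibition means more luminescence from relief of DAX-1 repression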
LXR ag = activates human LXR-beta, counter-screen for hcDAF-12 agonists; HEK293 Gal4-LXR tk-luc reporter, luminescence, 24 h; normalized: DMSO 0%, positive control 100%; 3,400 tested, under 10 active; activation, % at 6.8 µM; shares compounds with hcDAF-12 act;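 active = mean percent activation of the reporter above a cutoff set as the average over tested compounds plus their standard deviation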
Target sequence (P55055 whole entry, looked up, the tested form may be a part): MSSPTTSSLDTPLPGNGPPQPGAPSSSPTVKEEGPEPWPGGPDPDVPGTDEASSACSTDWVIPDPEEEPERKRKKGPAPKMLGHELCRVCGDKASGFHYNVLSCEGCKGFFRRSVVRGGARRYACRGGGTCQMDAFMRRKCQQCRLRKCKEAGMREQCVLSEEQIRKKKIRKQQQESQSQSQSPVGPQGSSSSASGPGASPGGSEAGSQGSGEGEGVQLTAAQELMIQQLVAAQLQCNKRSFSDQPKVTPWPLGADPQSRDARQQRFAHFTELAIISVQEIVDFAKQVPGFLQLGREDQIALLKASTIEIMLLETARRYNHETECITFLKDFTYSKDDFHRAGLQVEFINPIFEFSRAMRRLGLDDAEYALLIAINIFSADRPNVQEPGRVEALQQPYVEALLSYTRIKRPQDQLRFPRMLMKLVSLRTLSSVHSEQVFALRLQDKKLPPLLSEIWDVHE
hcDAF12 conf = hcDAF-12 agonism, confirmation assay; HEK293 hcDAF-12 lit1-tk-luc reporter, luminescence; % of Δ7-dafachronic acid response; hit rate 61% among 3,400; shares compounds with hcDAF-12 act; activation, % at 6.8 µM;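 active = mean activation across triplicate tests above the threshold derived from the earlier primary screen, cut at about 5.5% in these data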;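 note: 0% = DMSO only wells and 100% = 3 µM Δ7-dafachronic acid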
Active calls of the source: *; · = no result given.

SMILES	Wee1 stabilizer	hgDAF-12 ag	DAX1 inh-1	hcDAF-12 act	ssDAF-12 act	DAX1 inh-2	LXR ag	hcDAF12 conf
Cc1ccccc1Cn1cc(CN2[C@@H](C)COc3cc(Br)ccc3S2(=O)=O)nn1	·	-1	·	1	-2	-1	·	·
O=C(c1cc2ccccc2oc1=O)N(Cc1ccccc1)C1CCS(=O)(=O)C1 (centres undefined)	3	8	0	4	0	2	·	·
COc1ccc(CNC(=O)C(=O)c2cn(CC(=O)N3CCCC3)c3ccccc23)cc1	·	1	0	7.2*	0	0	0	3
Nc1c(C(=O)Nc2ccccc2)sc2ncc([N+](=O)[O-])cc12	-3	3	·	-1	-1	0	·	·
CC(=O)Nc1cccc2ccc(O)cc12	·	-1	-1	6.7*	-1	2	0	3
Cc1ccc(C(=O)C[n+]2ccc3ccccc3c2)cc1	-1	7	2	6.7*	1.3*	1	0	5
Oc1[nH]c2ccccc2c1N=Nc1cccc(Cl)c1	·	9	1	8.9*	1.2*	1	1	13*
Cc1ccc(-c2nc3cc(C)ccc3o2)cc1	0	12*	3	11*	1.7*	3	2	21*
O=C(Nc1ncc(Cc2cccc(Cl)c2)s1)c1cccs1	5	7	1	2	-1	1	·	·
O=C(O)c1cc(N=Nc2c(O)ccc3ccccc23)cc(C(=O)O)c1	-4	4	0	2	-1	-1	·	·
O=C(C1CC1)C1(C(=O)N2CCOCC2)CC(c2ccccn2)=NO1 (centres undefined)	·	0	·	-2	-2	1	·	·
Cc1ccc(OCc2cc(C(=O)N(C)CCc3ccccn3)no2)cc1C	·	9	0	7.3*	0	2	0	3
COc1ccc(/C=N/N2C(C)CCCC2C)cc1O (centres undefined)	·	2	0	8.1*	0.9*	1	0	7.4*
O=[N+]([O-])c1cnccc1-n1nnc2ccccc21	·	0	·	-3	-1	-2	·	·
O=C(Cn1cc(SCc2ccccc2Cl)c2ccccc21)N1CCOCC1	1	6	-1	11*	-1	1	0	5
Cc1cc2nn(-c3ccc(Cl)cc3)nc2cc1N	·	10	2	9.7*	1.0*	2	1	13*
Cc1cc(-c2csc(NC(=O)c3ccc(=O)[nH]c3)n2)c(C)n1Cc1ccco1	-3	0	2	1	-1	0	·	·
O=C(NCc1ccccc1F)Nc1nnc([C@H]2C[C@H](O)[C@@H](CO)O2)s1	·	1	·	1	-1	0	·	·
CCn1cc(Br)c(C(=O)NC(C)c2ccccc2)n1 (centres undefined)	-2	0	0	-2	-1	0	·	·
O=C(O)c1ccc(N=Nc2c(O)ccc3ncccc23)cc1	·	12*	0	6.6*	1	3	1	10*
CCN(CC)C(=O)C1=C(C)N(CCC2=CCCCC2)C(=O)C(CC(=O)NCCCCc2ccccc2)C1 (centres undefined)	·	-1	1	0	-1	-1	·	·
CN(C)CCNC(=O)c1cccc2nc3cccc(F)c3nc12	·	-1	1	18*	1.5*	-4	1	14*
CC(C)c1ccc(NC(=O)[C@@H]2CCC(=O)N2C2OC(=O)c3ccccc32)cc1 (some centres undefined)	·	7	4	7.4*	0	3	0	5
COC(=O)C(NC=O)C(O)(Cc1ccccc1)C(F)(F)F (centres undefined)	-1	5	0	9.7*	1	1	0	6
COc1ccc(-c2cc(NC(=O)Cc3c[nH]c4ccccc34)ccc2Nc2cccnc2)c(OC)c1	·	-2	·	1	-1	-1	·	·
SMILES	Wee1 stabilizer	hgDAF-12 ag	DAX1 inh-1	hcDAF-12 act	ssDAF-12 act	DAX1 inh-2	LXR ag	hcDAF12 conf
CCCCCCCCN1C(=O)[C@H](CC(=O)NCCCCc2ccccc2)C[C@@]2(C(=O)OC)CC(C)(C)CC=C12	·	1	·	-2	-1	0	·	·
COC(=O)[C@]12C[C@H](CC(=O)N3CCOCC3)C(=O)N(Cc3ccc(Cl)cc3Cl)C1=C[C@H](C1CCCC1)O[C@@H]2C	·	4	·	4	-1	0	·	·
CCOCc1nnc(NC(=O)c2cccc(OC)c2)s1	8	4	2	2	0	2	·	·
COC(=O)/C=C1\Nc2ccc(Cl)cc2C(=O)NC1=O	·	-2	·	1	-1	0	·	·
Cc1ccc(-c2nnc(-c3cccc4ccccc34)o2)cc1	·	7	-1	7.6*	1.2*	1	2	21*
O=C(COc1ccccc1[N+](=O)[O-])OCC(=O)N1CCC(Cc2ccccc2)CC1	2	-1	-1	7.6*	-1	0	0	2
O=C1Nc2ccccc2/C1=C/c1cnc(-c2ccccc2)[nH]1	4	5	4.7*	9.7*	1.2*	1	1	9.8*
Cc1occc1C(=O)Nc1cccc(C(=O)O)c1	-1	3	1	2	0	1	·	·
O=C(COc1ccccc1)OCc1cc(-c2ccco2)on1	·	-1	0	-1	-1	0	·	·
O=C(CNc1cccc2ccccc12)c1ccc([N+](=O)[O-])cc1	-3	-2	0	6.8*	0	0	0	2
CCOc1ccc(OCc2ccc(C(=O)O)o2)cc1	-3	10	-4	3	0	1	·	·
COc1ccccc1C(=O)NC(=S)Nc1cccnc1Cl	·	5	-4	8.1*	1.2*	1	2	19*
c1ccn(-c2ccc(-c3ccn[nH]3)cc2)c1	1	13*	4	10*	2.2*	2	1	4
CC1CC(C)CN(C(=O)CSCC(=O)Nc2nc(-c3cccs3)cs2)C1 (centres undefined)	-1	7	0	8.2*	1	1	0	5
COc1ccc(CN(C(=O)c2cc3ccccc3oc2=O)C2CCS(=O)(=O)C2)cc1OC (centres undefined)	·	10	0	10*	0	1	1	3
COc1ccccc1Cc1c(-c2ccc(C)cc2)nc2c3ccccc3ccn12	·	0	·	1	0	0	·	·
COc1ccc2[nH]c3c(c2c1)CCN1C(=O)C(CC(=O)NCc2cccc(C(F)(F)F)c2)C[C@H](C(=O)N2CCCCC2)[C@@]31CCc1ccccc1 (some centres undefined)	·	0	0	-1	-1	1	·	·
O=C(CSc1nccc2ccccc12)N1CCN(c2ccccn2)CC1	7	2	-1	8.2*	-1	3	0	1
